From the supplement of paper PMC8975748 come the findings set out here.

Where a name gives a salt, the structure may show the parent alone.

The test system of this test is Saccharomyces cerevisiae BY4741 SeMeCo community. As to the kind of experiment: z-score of subpopulation abundance vs DMSO median, subpopulation auxotrophic for UM; higher = larger share of this subpopulation than in DMSO controls. The following applies: 10 µM; 24 h; SM minimal medium; subpopulation (auxotrophy): UM. As for the experimental part:
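Fluorescent four-plasmid SeMeCo (self-establishing metabolically cooperating S. cerevisiae BY4741 community; plasmids pH-mRuby2, pL-mWasabi, pU-eCFP, pM-TagRFP657) was grown 24 h in minimal SM medium with each Selleck FDA-approved drug at 10 µM in 384-well plates. Cells were fixed and imaged by high-content confocal microscopy. For each auxotrophic subpopulation (and the prototroph), a z-score gives the deviation from the DMSO vehicle-control population median.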
Consider `COC(=O)C1=CCCN(C)C1` [Arecoline HBr], for which the “z-score of subpopulation abundance” value came to 0.61. As for `C[C@H]1O[C@H](O[C@H]2[C@H](O)[C@@H](O)[C@@H](O)[C@H](O)[C@@H]2O)[C@@H](N)C[C@@H]1NC(=N)C(=O)O` [Kasugamycin hydrochloride], the “z-score of subpopulation abundance” value is -0.17. Turning to `CC[C@@]1(O)C(=O)OCc2c1cc1n(c2=O)Cc2cc3ccccc3nc2-1` [Camptothecin], the “z-score of subpopulation abundance” value turned out to be 0.1. For `O=c1cccc2n1C[C@@H]1CNC[C@H]2C1` [Cytisine] the value was -0.6. Consider `O=C(O[C@H]1C[C@H]2CC[C@@H](C1)[N+]21CCCC1)C(O)(c1ccccc1)c1ccccc1` [Trospium chloride], for which the “z-score of subpopulation abundance” value was -0.43. The value for `CC[C@@H](C(N)=O)N1CCCC1=O` [Levetiracetam] was -0.62. The value for `CC1(C)SC2C(N)C(=O)N2C1C(=O)O` (centres undefined) [6-Aminopenicillanic acid] was 0.97; that for `C=CC[C@]1(O)CC[C@H]2[C@@H]3CCC4=CC(=O)CCC4=C3C=C[C@@]21C` [Altrenogest] was -0.72; that for `CN(C)[C@@H]1C(=O)C(C(N)=O)=C(O)[C@@]2(O)C(=O)C3=C(O)c4c(O)cccc4[C@@](C)(O)[C@H]3[C@H](O)[C@@H]12` [Oxytetracycline (Terramycin)] was -0.17.

On to `NC(=O)CN1CCCC1=O` [Piracetam], for which the “z-score of subpopulation abundance” value was 0.74. The value for `COc1ccc2[nH]cc(CCN)c2c1` [5-Methoxytryptamine] was 1.16; that for `CCOC(=O)Nc1ccc(NCc2ccc(F)cc2)cc1N` [Retigabine] was -1.09; that for `COc1ccc(C=O)cc1` [p-Anisaldehyde] was -0.71. Consider `CC(=O)OCC1=C(C(=O)O)N2C(=O)C(N)C2SC1` (centres undefined) [7-Aminocephalosporanic acid], for which the “z-score of subpopulation abundance” value came to 0. Turning to `CN(C)[C@@H]1C(=O)C(C(N)=O)=C(O)[C@@]2(O)C(=O)C3=C(O)c4c(O)ccc(Cl)c4[C@@](C)(O)[C@H]3C[C@@H]12` [Chlortetracycline HCl], the “z-score of subpopulation abundance” value was -0.66. In the case of `Nc1nc(N)nc(NC2CC2)n1` [Cyromazine], the “z-score of subpopulation abundance” value came out at 0.57. The value for `COc1ccc2c3c([nH]c2c1)C(C)=NCC3` [Harmaline] was -9.37. For `Oc1cccc2cccnc12` [8-Hydroxyquinoline] the value was -1.16; for `CCN1CC2(OC(=O)c3ccccc3NC(C)=O)CCC(OC)C34C1C(CC23)C1(O)CC(OC)C2CC4C1(O)C2OC` (centres undefined) [Lappaconitine], 0.23; for `CN1[C@@H]2CC[C@H]1C[C@@H](OC(=O)C(CO)c1ccccc1)C2` (some centres undefined) [Atropine sulfate monohydrate], 0.69. The value for `NCC(O)c1ccc(O)cc1` (racemic) [(+,-)-Octopamine HCl] was -0.79; that for `CCOC(=O)Nc1ccc(NCc2ccc(F)cc2)cc1N` [Retigabine 2HCl] was -0.52; that for `C[N+]12CCC(CC1)C(OC(=O)C(O)(c1ccccc1)c1ccccc1)C2` (centres undefined) [Clidinium Bromide] was -0.38. With `CC[C@H]1[C@@H]2C[C@H]3[C@@H]4N(C)c5ccccc5[C@]45C[C@@H]([C@@H]2[C@H]5O)N3[C@@H]1O` [Ajmaline], the “z-score of subpopulation abundance” value was -0.04. The value for `CC[C@H]1CN2CC[C@]3(C(=O)Nc4ccccc43)[C@@H]2C[C@@H]1/C(=C\OC)C(=O)OC` [Rhynchophylline] was 1.19. In the case of `CCN(C)C(=O)Oc1cccc([C@H](C)N(C)C)c1` [Rivastigmine Tartrate], the “z-score of subpopulation abundance” value is -0.84.

On to `N#Cc1nn(-c2c(Cl)cc(C(F)(F)F)cc2Cl)c(N)c1[S+]([O-])C(F)(F)F` (centres undefined) [Fipronil], for which the “z-score of subpopulation abundance” value is -0.68. The value for `CN1[C@@H]2CC[C@H]1C[C@@H](OC(=O)[C@H](CO)c1ccccc1)C2` [Hyoscyamine] was -0.14; that for `COc1cc2c(cc1OC)C1CC(=O)C(CC(C)C)CN1CC2` (centres undefined) [Tetrabenazine (Xenazine)] was -0.68; that for `Oc1cc(Cl)ccc1Oc1ccc(Cl)cc1Cl` [Triclosan] was -2.84. The value for `O=C(O[C@H]1C[N+]2(CCCOc3ccccc3)CCC1CC2)C(O)(c1cccs1)c1cccs1` [Aclidinium Bromide] was 0.73; that for `CN1C(=O)COc2c(C(=O)NC3CN4CCC3CC4)cc(Cl)cc21` (centres undefined) [Azasetron HCl] was 0.66. For `CN[C@@H]1[C@@H](O)[C@@H](O[C@@H]2[C@@H](O)[C@H](O[C@H]3O[C@H]([C@@H](C)O)[C@@H](O)[C@H](O)[C@H]3N)[C@@H](N)C[C@H]2N)OC[C@]1(C)O` [Geneticin (G418 Sulfate)] the value was -0.56; for `C[CH2][Hg][S]c1ccccc1C(=O)[O-].[Na+]` [Thimerosal], 6.06.
